From PubChem BioAssay
Many of the other results were omitted from the sample, so hits are more common in it than they were.
Dicer processing: inhibitors of Dicer pre-microRNA processing, primary screen, biochemical, cat-ELCCA, chemiluminescence; AID 1347074, 2019; Endoribonuclease Dicer (Homo sapiens), Q9UPY3; z-score at 25 µM; cat-ELCCA pre-miR-21 Dicer processing; stronger effect = higher value; 47,000 compounds, 6% hits; in the data active = z-score above about 3, passing the limit was not always enough;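 also: plate controls were vehicle for no effect and no enzyme for full effect; higher signal means more uncleaved substrate so more Dicer inhibition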
Active calls of the source: *.

SMILES	Dicer processing
Cn1sc(=O)c2ccc(S(=O)(=O)NCCc3ccncc3)cc21	-0.96
COCCCN=C(Nc1ccc(Br)cc1C)SC	1.9
O=C1NC(c2cc(Br)cs2)Nc2ccccc21 (centres undefined)	-0.25
O=C1CC(N2CCC(c3ccncc3)CC2)C(=O)N1c1ccc(F)c(Cl)c1 (centres undefined)	1.1
FC(F)(F)c1cccc(NC(=S)Nc2ccccc2C(F)(F)F)c1	-0.33
CCCC(=O)NNc1ncc(C(=O)OCC)c(C(F)(F)F)n1	2.7
COc1ccc(Br)cc1C1C(C(=O)OC(C)C)=C(C)Nc2nnnn21 (centres undefined)	0.84
Cc1cc2oc3c(c(=O)c2cc1C)C(c1ccc(OCC(N)=O)cc1)N(c1nc(C)c(C)s1)C3=O (centres undefined)	0.33
CCOC(=O)c1sc(Sc2ccc(C(F)(F)F)cc2[N+](=O)[O-])nc1C	-1.4
NN/C(N)=N/C(N)=Nc1ccc(F)cc1	3*
Cc1nc(-c2cccnc2)nc(NCc2ccccc2)c1Cl	2.1
Cn1c(-c2ccc(Cl)cc2)cnc1SCc1c(Cl)cccc1Cl	-2.8
CC(CC(=O)O)CC(=O)NCc1ccc(Cl)cc1 (centres undefined)	3.3*
CCN(CC)c1ccc(/C=C/c2noc(-c3ccccc3O)n2)cc1	0.97
CCOc1cc(C2c3c(oc4ccc(F)cc4c3=O)C(=O)N2Cc2ccc3c(c2)OCO3)ccc1O (centres undefined)	-0.8
CCn1c(C(C)Oc2ccc(Cl)cc2)n[nH]c1=S (centres undefined)	-6.2
COc1ccc(CCNC(=S)NCCc2ccccc2)cc1OC	0.7
CC(C)(C)c1cc2nc(-c3ccccc3)cc(=O)n2[nH]1	-1.1
c1ccc(Cc2nnc3sc(-c4ccco4)nn23)cc1	-0.3
COc1ccc(CNc2nc3ccccc3n2CCN2CCOCC2)c(OC)c1	3.5*
Cn1c(-c2ccc(F)cc2)cnc1NCc1ccc(Br)cc1	3.7
COc1ccc(Nc2nc(-c3cccnc3)cs2)cc1	1.6
COc1cc(C2NC(=O)c3c(sc4c3CCCC4)N2)cc(Br)c1OC (centres undefined)	4.1*
Cc1ccc(O)c(C2=NN3C(C2)c2ccccc2OC3c2ccsc2)c1 (centres undefined)	2.9
O=C(c1ccc(F)cc1)C(C(=O)N1CCCCC1)n1cc(Cl)ccc1=O (centres undefined)	0.36
SMILES	Dicer processing
COc1oc(-c2cccc(C)c2)nc1C(F)(F)F	3.6*
COc1ccccc1C(=O)Oc1ccc2c(=O)c(Oc3ccccc3Br)coc2c1	2.2
COc1ccc(C(C2=C(O)CC(C)(C)CC2=O)C2C(=O)CC(C)(C)CC2=O)cc1O (centres undefined)	0.81
Cc1c(Cc2ccccc2)c(-n2ccnc2)n2c(nc3ccccc32)c1C#N	1.7
Cc1cc(C)c(S(=O)(=O)Nc2nc3ccccc3s2)c(C)c1	-3.9
O=C1c2ccccc2C(=O)N1CN(Cc1ccc2c(c1)OCO2)CN1C(=O)c2ccccc2C1=O	-1.2
CC(C)(C)S(=O)(=O)/C(C#N)=C/NNS(=O)(=O)c1ccc(Cl)c(Cl)c1	-1.4
COC(=O)c1ccccc1CSc1nccc(C(F)(F)F)n1	0.43
CCOC(=O)C1=C(C)NC2=C(C(=O)CC(c3ccc(OC)cc3)C2)C1c1ccc(O)c(OC)c1 (centres undefined)	-0.1
c1ccc2c(-c3csc(-c4ccc5c(c4)OCCO5)n3)coc2c1	-0.58
CCOC(=O)CSc1nc(C2CC2)cc(-c2ccccc2)c1C#N	3.7*
COc1ccc(OC)c(C2SCCN2S(=O)(=O)c2ccc(F)cc2)c1 (centres undefined)	-0.82
N#Cc1cc([N+](=O)[O-])ccc1SCc1ccccc1	-0.82
CCOc1ccc(Oc2coc3cc(O)ccc3c2=O)cc1	1.4
O=[N+]([O-])c1ccccc1S(=O)(=O)N1c2ccccc2OC1c1ccc(Cl)c(Cl)c1 (centres undefined)	0.45
Cc1cc(C)c(NC(=O)CSCc2cnc(C)c(O)c2CO)c(C)c1	-0.32
CC(C)(C)OC(=O)NCCNc1ccc(C(F)(F)F)cc1N	0.68
CCc1c(O)c(C(C)=O)c(=O)n(-c2ccccc2)c1-c1ccccc1	-0.16
COc1ccc(S(=O)(=O)NC2CCSC2=O)cc1 (centres undefined)	3.7*
CN(C)S(=O)(=O)N1CCc2ccccc2C1	4.9*
Clc1ccc(CSc2nsc(SCc3ccc(Cl)cc3)n2)cc1	0
Cc1cc(C)c2c(c1)NC(=O)C2(O)CC(=O)c1cccs1 (centres undefined)	3.4*
CCCN1C(=O)C2(/C(=C(/O)c3ccc(F)cc3)C(=O)C(=O)N2CCCOC)c2ccccc21 (centres undefined)	3.6*
O=C(Nc1ccc2oc(-c3cccc(F)c3)nc2c1)c1ccc([N+](=O)[O-])o1	0.94
O=S(=O)(c1cc(Br)c(Br)s1)N1CCCCC1	0.86
SMILES	Dicer processing
COc1ccccc1C(=O)Oc1ccc2oc(=O)sc2c1	2.2
COC(=O)c1ccc(C2c3c(oc4cc(C)c(C)cc4c3=O)C(=O)N2c2ccc(C)cn2)cc1 (centres undefined)	0.19
C=CCn1c(=O)c(C(=O)Nc2cccc(O)c2)c(O)c2ccccc21	11*
N[C@@H](Cc1ccc([N+](=O)[O-])cc1)C(=O)O	-0.81
CC1(C)N=C(N)N=C(N)N1c1cccc(C(F)(F)F)c1	0.13
COc1ccc2[nH]c(C(=O)N(C)c3ccccc3Cl)cc2c1	-1.8
Cn1c(=O)c2c(nc(N3CCOCC3)n2Cc2ccc(Cl)cc2)n(C)c1=O	-0.46
Oc1ccccc1C/C=C/c1ccccc1	0.35
Cc1cc(C)n2c(SCc3ccc(Br)cc3)nnc2n1	1.3
CCOC(=O)c1cc(CC)sc1NC(=O)CC#N	0.27
Cc1ccc(C(=O)Nc2cnc3c(C)cccn3c2=O)cc1	3.1
CCCC1c2ccsc2CCN1C(=O)c1ccc(Cl)cc1 (centres undefined)	-0.86
O=[N+]([O-])c1cc(Br)c(Oc2cncc(Cl)c2)cc1Oc1cncc(Cl)c1	-1.4
O=S(=O)(c1cc(Br)c(Br)s1)N1CCCC1	3.1*
O=C(CN1C(=O)NC2NC(=O)NC21)NC1CCCCC1 (centres undefined)	3.2*
N#CC1=C(N)Oc2c(ccc3ccccc23)C1c1ccc(Cl)cc1 (centres undefined)	0.62
Cc1ccc(C2CC(=O)NC(SCC(=O)Nc3ccc(Br)cc3)=C2C#N)o1 (centres undefined)	0.78
Cn1c(=O)n(CC(=O)O)c(=O)c2c1nc1n2CCN1c1ccc(Cl)cc1	3.4*
Cc1ccc(-c2nc3ccccc3[nH]2)cc1	0.21
Brc1cccc2c1NC(c1ccncc1)C1CC=CC21 (centres undefined)	-0.45
COc1ccc(-c2nc3n(n2)C(=O)CC(c2cccs2)S3)cc1 (centres undefined)	5.6*
O=C1c2cccc3cccc(c23)C(=O)C1c1ccccc1	-1.1
CCc1cc(=O)[nH]c(-c2ccc(F)c(Cl)c2)n1	0.59
Cc1cccc(NC2=NC(c3ccccc3)n3c(nc(C)cc3=O)N2)c1 (centres undefined)	-1
O=C(O)CCSc1nc2ccccc2n1Cc1ccccc1	1.4
SMILES	Dicer processing
O=C(O)CCCC(=O)Nc1nc2nccc(-c3ccccc3)n2n1	-0.66
CN1CCc2c(sc3c2C(=O)NC(c2cc(Br)ccc2O)N3)C1 (centres undefined)	0.71
COc1ccc(C2Oc3c(OC)cccc3C3CC(c4cc(C)ccc4O)=NN32)cc1O (centres undefined)	2.6
Cc1ccc2ccc(C(Nc3ccccn3)c3ccccc3F)c(O)c2n1 (centres undefined)	12
CCOC(=O)/C(C#N)=C/c1cccc(Cl)c1	-0.65
CC(=O)c1ccc(OCc2cccc(C(=O)N3CCN(c4ncccc4C(F)(F)F)CC3)c2)cc1	-0.77
Cc1ccc(C(=O)c2ccccc2C(=O)O)cc1C	0.06
CCOC(=O)c1ccc(NC(=S)NC(C)(C)CO)cc1	-1.5
CN1CCc2c(sc3c2C(=O)NC(c2cc(Br)ccc2OCc2ccccc2)N3)C1 (centres undefined)	-1.3
Cc1nc(C)c(-c2ccn(S(=O)(=O)c3ccccc3Cl)n2)o1	-0.03
NC(=O)c1c(NC(=O)CSc2ccc(Cl)cc2)sc2c1CCCC2	-1.4
